# Laboratory results taken from PubChem BioAssay AID2235 (The Scripps Research Institute Molecular Screening Center, 2010).
# Hit rate of the full screen: of about 320,000 compounds, about 2,800 (0.88%) were called active.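 How the source made its calls: active means inhibition above the mean inhibition of all tested compounds plus 3 SD, computed separately for each screening campaign (cut at about 15% in these data); inactive means the rest.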 What follows is part of a selection rich in actives, with near analogues and random picks from the rest.
# Biological target: Serine/threonine-protein phosphatase PP1-alpha catalytic subunit (Homo sapiens) (UniProt P62136)
# Assay: inhibition of human PP1 catalytic subunit – biochemical, fluorescence, OMFP substrate, single point, counter-screen for PP5 inhibitor project, primary screen (AID 2235)
# Settings: purified PP1alpha, at 6.7 µM, stronger effect = higher value
# Serine/threonine-protein phosphatase PP1-alpha catalytic subunit (Homo sapiens), sequence (P62136 whole entry, looked up): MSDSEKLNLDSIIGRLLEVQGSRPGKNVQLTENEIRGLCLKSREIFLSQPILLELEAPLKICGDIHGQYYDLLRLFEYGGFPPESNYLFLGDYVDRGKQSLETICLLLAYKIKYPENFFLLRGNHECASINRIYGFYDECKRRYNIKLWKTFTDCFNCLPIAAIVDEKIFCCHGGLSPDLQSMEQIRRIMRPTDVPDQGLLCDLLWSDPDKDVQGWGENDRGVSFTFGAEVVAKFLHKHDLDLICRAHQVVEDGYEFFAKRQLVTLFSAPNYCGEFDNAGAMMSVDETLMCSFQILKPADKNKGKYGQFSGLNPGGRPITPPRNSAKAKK
row,Structure (SMILES),inhibition
1,O=C1/C(=C/c2cccs2)CCC1C1CCCC1 (stereo not given),-2.41% (inactive)
2,Cc1ccnc(NC(=O)c2ccc(Cl)c([N+](=O)[O-])c2)c1,-0.42% (inactive)
3,Cc1cc(Nc2ccccc2)n(C(=O)c2ccc(N)cc2)n1,22.3% (active)
4,Cc1ccc(-c2cc(C(=O)NCc3cn(C)nc3C)c3cc(Br)ccc3n2)cc1,15.4% (active)
5,CC(c1nnc(SCC(=O)Nc2sccc2C#N)n1-c1ccc(Cl)cc1)N(C)C (stereo not given),-0.51% (inactive)
6,CN(C)/C=C(/C(=O)c1ccc(Cl)cc1)S(=O)(=O)c1ccccc1,0.05% (inactive)
7,CN1CCN(CCCNC(=O)c2ccc(/C=C3\Oc4ccccc4N(Cc4ccc(Cl)cc4)C3=O)cc2)CC1,25.6% (active)
8,CCOc1ccc(C2/C(=C(/O)c3ccc4c(c3)CC(C)O4)C(=O)C(=O)N2CCCn2ccnc2)cc1 (stereo not given),9.12% (inactive)
9,O=C(O)c1ccccc1OCc1ccccc1Cl,-3.14% (inactive)
10,NC1=NC(c2ccc([N+](=O)[O-])cc2)N(c2ccc(F)cc2)C(N)=N1 (stereo not given),1.43% (inactive)
11,Cc1ccc(NS(=O)(=O)c2ccc(N/N=C/c3ccccc3OCC(=O)O)c([N+](=O)[O-])c2)c(C)c1,21.9% (active)
12,CC(=O)c1cccc(NC(=O)COc2ccc(S(=O)(=O)N3CCOCC3)cc2)c1,-2.4% (inactive)
13,NS(=O)(=O)c1ccc(NC(=S)Nc2ccc(Br)c(Cl)c2)cc1,0.34% (inactive)
14,Cc1cccc2cc(CN(C(=O)c3cccs3)c3ccccc3)c(=O)[nH]c12,1.24% (inactive)
15,Cc1cc(N2C(=O)C(=O)/C(=C(/O)c3ccccc3)C2c2cccc(Br)c2)no1 (stereo not given),-4.18% (inactive)
16,O=C(CCCN1C(=O)/C(=C/c2cccs2)SC1=S)Nc1ccc(O)cc1,-0.73% (inactive)
17,COc1ccc(-c2cc(C(F)(F)F)n3nc(C(=O)N4CCOCC4)c(Cl)c3n2)cc1,-1.63% (inactive)
18,Cc1c(NC(=O)CN2C(=O)C(=O)N(Cc3ccccc3)C2=O)c(=O)n(-c2ccccc2)n1C,-2.42% (inactive)

row,Structure (SMILES),inhibition
1,CCc1cccc(NC(=O)COC(=O)C2CCN(c3ccc(C(F)(F)F)cn3)CC2)c1,3.82% (inactive)
2,COc1cc(S(=O)(=O)Nc2ncn[nH]2)ccc1Cl,-0.04% (inactive)
3,Cc1ccc(OCC(=O)Nc2ccc(-c3nnc(-c4ccco4)o3)cc2)cc1,24.5% (active)
4,CCCCN(C)CCCNC(=O)c1cc(-c2cccs2)nc2ccccc12,1.01% (inactive)
5,C/C(=N/NC(=O)CCc1ccccc1)c1ccco1,-1.45% (inactive)
6,COc1ccc(CNC(=O)C(c2ccc(O)cc2)N(Cc2ccco2)C(=O)c2snc(C(N)=O)c2N)cc1 (stereo not given),4.97% (inactive)
7,Cc1ccc2cc(CCNC(=O)c3ccc4c(c3)OCO4)c(=O)[nH]c2c1,0.9% (inactive)
8,COc1ccc(/C=N/NC(=O)c2ccc3c(c2)OCCO3)c(OC)c1,-5.02% (inactive)
9,COc1ccc(C2C(C(C)=O)=C(O)C(=O)N2Cc2cccnc2)cc1 (stereo not given),-4.55% (inactive)
10,C=CCOc1cccc(C2C(C(=O)c3ccc(C)o3)=C(O)C(=O)N2CCCn2ccnc2)c1 (stereo not given),17.4% (active)
11,O=C1Nc2cc(C(=O)N3CCN(c4ccc(F)cc4)CC3)ccc2NC1CSCc1cccc(F)c1 (stereo not given),14.3% (inactive)
12,COC(=O)Nc1ccc(S(=O)(=O)Nc2cc(OC)nc(OC)n2)cc1,0.14% (inactive)
13,O=C(CSc1ccccc1F)NC1CCS(=O)(=O)C1 (stereo not given),-3.59% (inactive)
14,CC(=O)N1CCN(CC(C)(C)NS(=O)(=O)c2ccc(C)cc2)CC1,-0.49% (inactive)
15,Cc1cc(Nc2cccc(F)c2)n2ncnc2n1,-2.78% (inactive)
16,O=C(CN1CCN(c2ccc(F)cc2)CC1)Nc1ccccc1,2.42% (inactive)
17,COc1ccc(C(=O)NC2(C(F)(F)F)NC(=O)N(CCCc3ccccc3)C2=O)c(OC)c1OC (stereo not given),1.31% (inactive)
